This is a sample that favours compounds with a hit; in the whole collection about 19% have one here.
MCF10A rerep: DNA re-replication induction in MCF 10a cells | MCF 10A DNA re-replication, Hoechst nuclear intensity, 48 h | Potency, µM (series often up to 46.1 µM), inactives show top-dose activity, positive = re-replication, most hits filed as activators | hit rate 2.9% among 350,000; note: potency is the fitted concentration of half-maximal effect; % of control where 0% means no effect; nearly all actives have a fitted effect of over 50% in size
SW480 rereplic: inducers of DNA re-replication in SW480 colon cancer cells | SW480 DNA re-replication, Hoechst DNA content imaging, 48 h | Potency, µM (series often up to 46.1 µM), for inactives: at the highest dose re-replication activation, actives largely listed as activators | hit rate 1.8% among 340,000 | AID 624297; note: potency is the fitted concentration of half-maximal effect; % of control where 0% means no effect; nearly all actives have a fitted effect of over 55% in size
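Cells (250 per well) received 23 nL compound or DMSO by pin tool and were kept 48 hr at 37 C, 5% CO2. Nuclei were then stained with Hoechst for 40 min and scanned for DNA content.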
BCR signal inh: chronic active BCR signaling inhibition; ABC-DLBCL IkBa-CBG/CBR reporter, luminescence ratio, 4 h; Potency, µM (top dose mostly 46.1 µM), for the others: at the top dose activity change, negative = inhibition, actives largely listed as inhibitors; hit rate 0.05% among 340,000; AID 493014; active = well fitted inhibition curve with a large enough effect in the signal ratio, with a control signal flat, not every such curve was filed as active; inconclusive = small, poorly fitted or top-dose-only effect, or effect the other way, or a change in a side signal; the % refers to the signal ratio;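 note: potency is the fitted concentration of half-maximal effect; plate controls were basal doxycycline-induced cells for no effect and cells given 10 µM MG132 for full effect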
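Cell line TMD8 (human ABC DLBCL), stably expressing tet-inducible CBG68-IkBa fusion and CBR; IMDM/0.5% FBS; cpd up to 46 uM; dox induction, 4 h, 37C/5% CO2; dual luminescence; green/red ratio; MG132 control.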
TDP1 cell CPT: growth inhibition of DT40 Tdp1-/-;hTDP1 cells with camptothecin (screen for TDP1 inhibitors); AID 686979; hit rate 12% among 420,000; chicken DT40 Tdp1-/-;hTDP1 cells + 20 nM CPT, ATP luminescence, 48 h; Potency, µM (series often up to 46.2 µM), for inactives: at the highest dose activity change, negative = growth inhibition, usual class: inhibitors; note: potency is the fitted concentration of half-maximal effect; % is set by controls: 0 for no effect and ±100 for the full control effect; nearly all actives have a fitted effect of over 55% in size
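Chicken DT40 Tdp1-/- cells complemented with human TDP1, 400 cells/well, exposed to compounds plus 20 nM camptothecin for at least 48 h at 37 C; viability read as ATP content by CellTiter-Glo luminescence.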
TDP1 cell noCPT: qHTS for Inhibitors of human tyrosyl-DNA phosphodiesterase 1 (TDP1): qHTS in cells in absence of CPT | hit rate 15% among 420,000 | Potency, µM (highest dose often 46.2 µM), for the others: top-dose activity change, negative = growth inhibition, actives largely listed as inhibitors | DT40 Tdp1-/- hTDP1 cells, no CPT, ATP luminescence, 48 h; note: potency is the fitted concentration of half-maximal effect; % is set by controls: 0 for no effect and ±100 for the full control effect; nearly all actives have a fitted effect of over 55% in size
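Cells were dispensed at 400 per well, compounds added by pin tool, plates incubated ≥48 hr at 37 °C, then CellTiter-Glo added for 30 min at room temperature before luminescence reading. Line: DT40 Tdp1-/- complemented with hTDP1; camptothecin omitted.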
IL1B secr inh: blocks inflammasome-driven IL-1 beta release; THP-1 LPS/ATP IL-1B secretion, AlphaLISA, 16 h; stronger effect = lower value; activity change, % at 57.5 µM; hit rate 4.7% among 360,000; in the data active = activity change below about -50%; inconclusive = mostly about -30% to -49%; note: % is set by controls: 0 for no effect and ±100 for the full control effect
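THP-1 cells pretreated 1 hr with compounds (up to 57.5 uM final), then stimulated with LPS (250 ng/mL final) plus ATP (1.25 mM final); secreted IL-1B measured by AlphaLISA after 16 hr, decreased signal indicating inhibition.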
* hit, by the source's call; ? = inconclusive; / = no result shown. Unless noted, calls come from the whole dose curve; as a rule, active = well fitted curve in the direction sought with a large enough effect; inconclusive = small, poorly fitted or top-dose-only effect, or another doubt; inactive = no such curve, though single readings can be large; an effect the other way counts as inactive or inconclusive.

SMILES	MCF10A rerep	SW480 rereplic	BCR signal inh	TDP1 cell CPT	TDP1 cell noCPT	IL1B secr inh
Cc1ccc(S(=O)(=O)c2c(C)cc(C)nc2N2CCOCC2)cc1	-42.5%	1.9%	1.9%	6.3%	-16.1%	-22.1
CCCCn1c(-c2csc3c2CCCC3)n[nH]c1=S	20.4%	0.5%	?	-19.8%	-16.8%	-2.5
O=C(COC(=O)C12CC3CC(CC(Br)(C3)C1)C2)NCc1ccco1	/	/	/	-6.0%	-25.4%	/
O=C(Nc1cc(Cl)ccc1C(=O)O)c1ccc(CN2C(=O)c3ccccc3C2=O)cc1	12.3%	15.3%	/	18.5%	-3.5%	26.9
Cn1cccc1C(C#N)(CC#N)c1cccc(F)c1C#N (centres undefined)	-0.8%	-2.3%	-15.8%	8.9%	5.1%	21.8
OCC1(CCCc2ccccc2)CCN(C2CCSCC2)CC1	?	-2.8%	-8.0%	-17.0%	-22.9%	-69.6*
O=C(Nc1ccccc1O)c1ccc(NC(=O)C2CC2)cc1	-1.1%	0.2%	?	11.6µM*	11.6µM*	-6.0
CCOC(=O)[C@@H](N)CS	-2.6%	-2.8%	/	?	?	/
Cc1cccn2c(=O)c(/C=C(\C#N)C(N)=O)c(N3CCN(c4ccccc4)CC3)nc12	0.4%	6.4%	2.3%	?	6.51µM*	3.5
CC(C)(C)c1ccc2cccc(F)c2n1	/	/	/	-21.1%	2.3%	41.6
O=S(=O)(Nc1nc2ccccc2nc1Nc1cccc(S(=O)(=O)N2CCCCC2)c1)c1ccccc1	?	14.3%	5.5%	6.51µM*	5.8µM*	-27.0
FC(F)(F)c1ccc(-c2noc(CN3CCCN(C4CCCCC4)CC3)n2)cc1	2.2%	9.3%	0.7%	20.6µM*	20.6µM*	?
CCCCC1=CC2=CC(=O)C(C)(OC(=O)CC)C(=O)C2=CN1c1ccccc1 (centres undefined)	-7.8%	-8.4%	11.9%	?	16.4µM*	0.3
CC(=O)Nc1ccc(S(=O)(=O)NCc2ccncc2)cc1	14.5%	-1.8%	-2.0%	9.2µM*	9.2µM*	37.7
Cc1ccc(C(=O)CCc2ccc(N)cc2)cc1	3.6%	-8.8%	?	-6.3%	-7.4%	?
CCCN1CCN(c2nnc(-n3cccc3C(=O)Nc3ccccc3C(F)(F)F)s2)CC1	/	/	/	20.6µM*	20.6µM*	/
Cc1ccc(NC(=O)CSc2nc3n[nH]c(C)c3c(=N)n2-c2ccccc2C)cc1C	/	/	?	-27.9%	?	/
Cc1ccccc1CN(C)Cc1cc(=O)oc2c(C)c(C)ccc12	?	?	?	?	?	7.1
COc1cc(C2Nc3ccc4ccccc4c3C3=C2C(=O)CC(C)(C)C3)ccc1OC(C)C(=O)O (centres undefined)	?	?	?	-22.5%	26.0%	14.1
Cc1ccc2cc3c(nc2c1)OCC3	-5.3%	8.2µM*	?	-12.7%	-5.1%	-16.0
CCCOc1ccc2oc(=O)c3c(c2c1)CCCN3C(=O)CN(C)Cc1ccccc1	6.6%	-1.9%	-3.6%	?	20.6µM*	-2.9
CC(=O)N1CCN(CC(=O)Nc2sccc2C#N)CC1	-0.6%	4.9%	10.8%	-16.5%	-5.2%	42.4
C=CCNc1nc(NCCNC(C)=O)c2sc(-c3ccccc3)cc2n1	/	/	/	?	?	-3.0
O=S1(=O)CC(N2CCSCC2)CN1Cc1cn(Cc2cccc(C(F)(F)F)c2)nn1 (centres undefined)	/	/	/	-4.0%	-9.7%	17.3
Cc1cc(N2CCCC2)nc(SCC(=O)c2ccccc2)n1	?	-3.5%	?	?	23.1µM*	-16.9
SMILES	MCF10A rerep	SW480 rereplic	BCR signal inh	TDP1 cell CPT	TDP1 cell noCPT	IL1B secr inh
COC(=O)NCC(c1cccnc1)N1CCN(c2ccccc2F)CC1 (centres undefined)	-0.9%	?	-8.6%	2.4%	7.3%	5.8
c1ccc(-c2cc3c(N4CCOCC4)ncnc3s2)cc1	13µM*	?	?	16.4µM*	14.6µM*	-61.8*
COc1ccccc1-c1cc(C(=O)N2CCN(c3ccccc3)CC2)no1	7.7%	4.0%	?	?	-13.1%	20.3
CC(Sc1nc(-c2ccccc2)c(-c2ccccc2)[nH]1)C(=O)NCC1CCCO1 (centres undefined)	/	/	/	?	23.1µM*	6.3
CCOC(=O)c1ccc(NC(=O)CN(c2ccc(C)cc2)S(=O)(=O)c2c(C)nn(C)c2C)cc1	-1.3%	0.4%	-17.9%	23.1µM*	?	13.5
COc1ccccc1NC(=O)Cc1cccc2ccccc12	1.9%	0.8%	-12.0%	?	?	24.0
O=C(/C=C/c1cccc(O)c1)c1cccnc1	20.6µM*	?	?	8.2µM*	23.1µM*	-5.7
Cc1ccc(NC(=O)c2cccc(C(F)(F)F)c2)cc1NC(=O)c1[nH]cnc1C(N)=O	14.6%	-4.0%	-2.8%	11.4%	-27.1%	78.3
Cc1cnc(CN(C)C(=O)CC2C(=O)NCCN2CCCc2ccccc2)[nH]1 (centres undefined)	9.0%	-1.0%	0.4%	-0.8%	-3.3%	-2.7
COc1cc(OC)c(N(C)C(=O)Cn2ncc3c(=O)oc4ccccc4c32)cc1Cl	/	/	/	8.2%	12.8%	/
O=C(CC(=O)OCc1ccccc1)OCc1ccccc1	-3.3%	0.1%	/	-16.3%	-0.5%	18.6
CC1(C)C2CCC1(C)C(OCCNCCOC(=O)Nc1ccccc1)C2 (centres undefined)	17.6%	8.3%	5.4%	?	?	?
CCCNC(=O)Cn1cnc2sc(C(=O)Nc3cc(OC)c(OC)c(OC)c3)c(C)c2c1=O	-7.8%	-10.3%	1.1%	10.6%	8.9%	-11.1
Cc1sc(-c2cc3ccccc3oc2=O)nc1-c1ccc(Cl)cc1	/	/	4.4%	16.2%	-7.7%	/
CC(C)c1ccc(NC(=O)CSC2=Nc3ccccc3C3=NC(CCC(=O)NCc4cccs4)C(=O)N23)cc1 (centres undefined)	/	/	14.5%	23.1µM*	25.9µM*	/
O=C(N/N=C/c1ccc(F)cc1)c1cccc(NC(=O)c2ccc(F)cc2)c1	20.6µM*	2.0%	?	?	?	32.6
CC(=O)OC1CC[C@]2(C)C(CC(OC(C)=O)[C@@]3(C)C4=CC(=O)OC(c5ccoc5)[C@]4(C)CCC23)C1(C)C (some centres undefined)	/	/	/	?	20.6µM*	/
Cc1cc(C)cc(NC(=O)CSc2nc3[nH]ncc3c(=O)[nH]2)c1	?	?	21.8%	?	?	0.8
O=[N+]([O-])c1cc(Cl)cc(/C=N/Nc2nc3ccccc3s2)c1O	?	?	?	0.326µM*	0.92µM*	32.6
Cc1ccc(-c2csc(NC(=O)CSc3nc(C)cc(=O)[nH]3)n2)cc1	?	-2.8%	?	18.4µM*	18.4µM*	34.3

Screens from PubChem.
